Where “and” joins values, the source holds several entries; their conditions need not be identical. Equal values may be shown once. Out of some 13,000 compounds screened, fewer than 10 showed an effect of 50% or more. A selection follows.

For the assay, the system named is Plasmodium falciparum. Briefly: GSK_TCMDC: Inhibition of Plasmodium falciparum 3D7 LDH activity, using an LDH reporter assay. Test compounds present at 2uM. The class given is functional, organism-based.
The compound `Cc1ccc(Cl)c2sc(N3CCN(C(=O)c4ccc([N+](=O)[O-])o4)CC3)nc12` yielded an inhibition of 0%. In turn, `O=C(c1ccc([N+](=O)[O-])o1)N1CCN(c2nc3c(F)cc(F)cc3s2)CC1` came in with an inhibition of 0%. As for `O=C(/C=C/c1ccc(I)cc1)NCCCCCN1CCC(c2c[nH]c3ccc(O)cc23)CC1`, the figure is 2%. The compound `CN1CCN(CC(=O)Nc2cccc(-c3ccc(-c4nc5cc(F)ccc5[nH]4)cc3)c2)CC1` came in with an inhibition of 6%. As for `CCN(CC)CCN(CCN(CC)CC)c1ccc(-c2nc3cc(Cl)c(Cl)cc3[nH]2)cc1`, the inhibition amounted to 2%.

Regarding `Cc1ccc(-c2nc3cc(C(=O)NC4CCC(N5CCCc6ccc(C#N)cc6C5)CC4)ccc3[nH]2)cc1` (stereo not drawn), the inhibition stood at 0%. Regarding `CN(CCc1ccccn1)Cc1ccc(-c2ccc(-c3nc4ccccc4[nH]3)s2)cc1`, the inhibition stood at 6%.

`CC(C)(C)OC(=O)NCc1ccc(Nc2nnc(-c3cccc(C(=O)NCCC(c4ccccc4)c4ccccc4)c3)o2)cc1`: the inhibition was 0%. The compound `FC(F)(F)c1ccc2[nH]c(-c3cccc(-c4ccc(CNCC5CCCO5)cc4)c3)nc2c1` (stereo not drawn) displayed an inhibition of 0%. The value for `NCC1CCCN1Cc1cccc(-c2ccc(-c3nc4cc(C(F)(F)F)ccc4[nH]3)s2)c1` (stereo not drawn) was 0%. The value for `O=c1sn(-c2csc3ccccc23)c2ccccc12` was 0%; that for `COc1cc(NC(=O)C(c2ccc(Cl)cc2)C(C)C)cc(OC)c1` (stereo not drawn) was 0%; that for `CC1(C)NC(N)=NC(=N)N1OCCCc1c(Cl)cccc1Cl` was 3%. In turn, `Cn1cc(Br)c(-c2cccc(Nc3ccnc4cc(-c5nccs5)ccc34)c2)n1` returned an inhibition of 0%. `CC1(C)[C@H]2CC[C@@H](CNc3nc(NCCc4c[nH]cn4)nc(Nc4ccc(Oc5ccccc5)cc4)n3)[C@@H]1C2` gave an inhibition of 3%. `O=C(CC1NC(=O)c2ccccc21)Nc1ccc(-c2ccc(-c3nc4cc(C(F)(F)F)ccc4[nH]3)cc2)cc1` (stereo not drawn) yielded an inhibition of 0%. The value for `CC(C)CNCc1ccc(-c2cccc(-c3nc4ccccc4[nH]3)c2)cc1` was 0%; that for `Cc1cc2ccccc2n1CC(=O)N1CC(C(=O)N2CCCCC2)Oc2ccccc21` (stereo not drawn) was 2%.

Compound `CC1(C)CCC(C)(C)c2c1ccc(C1CCN(CCCCNC(=O)c3ccc(-c4ccc(C#N)cc4)cc3)CC1)c2O` came in with an inhibition of 7%. `c1cc(-c2ccc(CN3CCN(c4ccncc4)CC3)cc2)cc(-c2nc3ccccc3[nH]2)c1` yielded an inhibition of 0%.

With `FC(F)(F)c1ccc2[nH]c(-c3ccc(-c4ccc(CNCc5cnn(-c6ccccc6)n5)cc4)cc3)nc2c1`, the inhibition is 0%. The value for `OCc1ccc(-c2cncc(Nc3cccc(Cl)c3)c2)cc1` was 0%; that for `CNCCNCc1ccc(-c2ccc(-c3nc4cc(F)ccc4[nH]3)s2)cc1` was 2%; that for `CC(C)CCNC(=N)Nc1ccc(OCCCCCOc2ccc(NC(=N)NCCC(C)C)cc2)cc1` was 6%.

`CCOC(=O)c1ccc(NC(=O)Nc2cccc(-c3cccc(-c4nc5cccc(C)c5[nH]4)c3)c2)cc1` gave an inhibition of 0%. Regarding `CC(=NNc1nc2ccccc2s1)c1ccccn1`, the inhibition came to 0%. Compound `Cn1cccc1C(=O)C(=O)Nc1ccc(-c2ccc(-c3nc4cc(F)ccc4[nH]3)cc2)cc1` gave an inhibition of 0%.

In turn, `COC(=O)c1cccc(CNCc2cccc(-c3cccc(-c4nc5cc(C(F)(F)F)ccc5[nH]4)c3)c2)c1` came in with an inhibition of 6%. Compound `COc1ccc2nccc(N/N=C/c3cccc([N+](=O)[O-])c3)c2c1` had an inhibition of 0%. Turning to `CC(Cl)=CCc1c(C)nc2c(ccc3ccccc32)c1O`, the inhibition amounted to 8%. In turn, `Cc1cccc2nc(-c3ccc(-c4cccc(NC(=O)Nc5ccccc5)c4)cc3)[nH]c12` had an inhibition of 9%. The value for `CCOc1ccc2[nH]c(C)cc(=NN=Cc3cccc(F)c3)c2c1` was 0%.

With `COc1ccc2nc3cc(Cl)ccc3c(NCCCCCCNc3c4ccc(Cl)cc4nc4ccc(OC)cc34)c2c1`, the inhibition was 0%. As for `c1ccc(-c2ccc(CNCc3ccc(-c4cccc(-c5nc6ccccc6[nH]5)c4)cc3)s2)nc1`, the figure is 0%; as for `CN(C)c1ccc(CN2CCCCC(NC(=O)c3cc(-c4ccccc4Cl)cs3)C2)cc1` (stereo not drawn), 0%. `N=C(N)Nc1ccc(CCc2ccc(NC(=N)N)cc2)cc1` gave an inhibition of 0%. As for `COc1ccc2nccc([C@@H](O)CN3CCC(NC(=O)/C=C/c4ccc5ccccc5n4)CC3)c2c1`, the inhibition turned out to be 1%. As for `N#Cc1ccc(N/C(=N\c2ccc(-c3ccccc3)cc2)NCCc2c[nH]c3ccccc23)c(O)c1`, the figure is 6%; as for `Cc1cccc2nc(-c3cccc(-c4ccc(CNCCNC(=O)c5ccnn5C)cc4)c3)[nH]c12`, 0%. The value for `NC1CCCN(Cc2ccc(-c3ccc(-c4nc5cc(F)ccc5[nH]4)s3)cc2)C1` (stereo not drawn) was 1%; that for `COc1ccccc1CCNc1nc(C)cc(N[C@@H](Cc2ccccc2)C(=O)NCCOc2ccccc2)n1` was 4%; that for `O=C(Cn1c(SCc2cccc(F)c2F)cc(=O)c2ccccc21)N(CCn1ccnc1)Cc1ccc(-c2ccc(C(F)(F)F)cc2)cc1` was 0%.

Take `O=C(Nc1ccc(Cn2ncc(N3CCCNCC3)c(Cl)c2=O)cc1)Nc1ccc(-c2ccccc2)cc1`: the inhibition is 0% and 8%.

`O=C(OCc1ccccn1)c1nc2ccccc2[nH]1`: the inhibition was 0%.

In the case of `O=C(NCc1cccs1)[C@H](Cc1ccccc1)Nc1ccnc(NCCc2ccccc2)n1`, the inhibition is 0%. As for `Cc1cc(N2CCCC2)nc(NC(=N)Nc2cccc(C(F)(F)F)c2)n1`, the figure is 1%; as for `Cn1ncc2ccc(Nc3nccc(-c4ccc5c(c4)c(N)nn5C)n3)cc21`, 0%; as for `Cn1c(Cc2ccccc2)nnc1Sc1ccc(C#N)c([N+](=O)[O-])c1`, 0%. As for `O=C(NCCN1CCCC1)c1cccc(-c2ccc(-c3nc4cc(F)ccc4[nH]3)cc2)c1`, the figure is 0%. The value for `CCOc1ccc2nc3cc(NC(=O)c4ccco4)ccc3c(N)c2c1` was 0%; that for `Cc1cccc2nc(-c3ccc(-c4cccc(CN5CCN(c6ccncc6)CC5)c4)s3)[nH]c12` was 6%; that for `Cc1ccc(CN2CCN(Cc3cccc(NC(=O)c4cccs4)c3)CC2)cc1C` was 2%. With `CCN(CC)CCCC(C)Nc1c2ccccc2nc2c1ccc1ccccc12` (stereo not drawn), the inhibition was determined as 3%.

`CCOc1ccccc1NC(=O)C(Sc1nc(C)cc(C)c1C#N)c1ccccc1` (stereo not drawn) came in with an inhibition of 0%. `O=C(/C=C/c1ccc(Cl)c(Cl)c1)NCCCCCN1CCC(CCNC(=O)Cc2ccc(Cl)cc2)CC1` had an inhibition of 0%. As for `COc1ccc(CN2CCCN(Cc3cccc(NC(=O)c4ccc(Cl)c(Cl)c4)c3)CC2)cc1`, the figure is 5%; as for `CCN(CCCN1CCCCC1)c1cc(C)nc(Nc2cccc(C(F)(F)F)c2C)n1`, 0%.

Consider `COc1ccc2nc3cc(Cl)ccc3c(NCCCCNc3c4ccc(Cl)cc4nc4ccc(OC)cc34)c2c1`, for which the inhibition worked out at 6%. In turn, `CS(=O)(=O)NCCCNCc1cccc(-c2ccc(-c3nc4ccccc4[nH]3)s2)c1` yielded an inhibition of 6%. `O=C(NCc1ccc(F)cc1)Nc1ccc(-c2cccc(-c3nc4cc(C(F)(F)F)ccc4[nH]3)c2)cc1` showed an inhibition of 3%.

As for `O=C(Nc1cccc(C(F)(F)F)c1)c1ccc(S(=O)(=O)NCC2CCN(CC3CCCCC3)CC2)cc1`, the inhibition worked out at 0%. `N[C@@H](Cc1cc(I)c(Oc2ccc(O)c(C(=O)O)c2)c(I)c1)C(=O)O` gave an inhibition of 0%. As for `CC(C)CNCc1ccc(-c2ccc(CNC3CCN(Cc4ccccc4)CC3)cc2)cc1`, the figure is 4%; as for `CC1(C)N=C(N)N=C(N)N1c1ccc(Cl)cc1`, 0%; as for `COc1ccc(-c2ccc(NC(=O)c3ccccc3)cc2)cc1CN1CCCN(C)CC1`, 3%. As to `C=CCn1c(=N)c(C(=O)NCc2ccc(F)cc2)cc2c(=O)n3cccc(C)c3nc21`, the inhibition is 0%. The value for `CC(C)(Oc1ccc(Cl)cc1)C(=O)NCCC1CCN(CCCCCNC(=O)/C=C/c2ccc(Cl)c(Cl)c2)CC1` was 0%. As for `OC(CNCCCCCCNCC(O)c1ccc(Cl)c(Cl)c1)c1ccc(Cl)c(Cl)c1` (stereo not drawn), the figure is 0%; as for `Cc1cccc2nc(-c3ccc(-c4ccc(NC(=O)C(=O)c5cccn5C)cc4)cc3)[nH]c12`, 8%. The value for `C[C@H]1CN(Cc2cccc(-c3cc(CNC(=O)c4cccc(CC5CCN(C)CC5)c4)ccc3F)c2)CCN1C` was 2%; that for `Nc1c(I)cc(C(=O)Nc2ccc3nc4c(c(N)c3c2)CCCC4)cc1I` was 2%.

`FC(F)(F)c1cccc(Nc2nc3nonc3nc2NC2C3CC4CC(C3)CC2C4)c1` (stereo not drawn) gave an inhibition of 0%. In turn, `COc1ccc2nccc([C@@H](O)CN3CCC(NCc4cc5cccc(O)c5[nH]4)CC3)c2c1` returned an inhibition of 0%. The value for `Fc1ccc2[nH]c(-c3cccc(-c4cccc(CN5CCN(c6cnccn6)CC5)c4)c3)nc2c1` was 0%; that for `O=C(Cc1ccccc1)NC(c1ccc(Cl)cc1)c1ccc2cccnc2c1O` (stereo not drawn) was 0%; that for `Cc1noc(C)c1-c1ccc2c(Nc3ccccc3C(C)(C)C)c(C(=O)NCc3ccccc3)cnc2c1` was 0%. In turn, `Cc1cccc2nc(-c3ccc(-c4cccc(NC(=O)c5cncn5C)c4)s3)[nH]c12` returned an inhibition of 0%. Take `CC(C)CNCc1cccc(-c2cccc(CN(CCCN3CCN(C)CC3)C(=O)CCC3CCCC3)c2)c1`: the inhibition came to 0%. `Cc1cc(NC2CCN(CC3CCCCC3)C2)nc(Nc2ccc(Cl)cc2)n1` (stereo not drawn) returned an inhibition of 0%. The value for `Cc1noc(C)c1-c1ccc2c(Nc3cccc4c3-c3ccccc3C4=O)c(C(=O)NCc3ccccc3I)cnc2c1` was 2%; that for `CC(=O)Nc1ccc(OCCCCN(Cc2ccccc2C(F)(F)F)c2ccc(C#N)c(C(F)(F)F)c2)c(Cl)c1` was 0%. The value for `COc1ccc(-c2cccc(NC(=O)c3ccc(Cl)cc3)c2)cc1CN1CCNCC1` was 0%.

The compound `COc1ccc2c(NN=Cc3ccc(F)cc3)ccnc2c1` came in with an inhibition of 0%. The value for `COc1ccc(C=NN=c2cc(C)[nH]c3ccccc23)cc1OC` was 0%; that for `COC(=O)c1cccc(CNCc2ccc(-c3cccc(-c4nc5cc(C(F)(F)F)ccc5[nH]4)c3)cc2)c1` was 6%.

`CCn1c(-c2nonc2N)nc2c(-c3ccccc3)ncc(OCCCCNCCc3ncc[nH]3)c21` returned an inhibition of 0%. As for `CCc1c[nH]c2c(N3CCCS3(=O)=O)cc(C(=O)N[C@@H](Cc3ccccc3)[C@H](O)CNC(C)(C)CCCC(C)C)cc12`, the figure is 0%; as for `COc1ccc(C2CCC(NCCCCNC(=O)c3ccc(NC(=O)c4ccc(Cl)cc4)cc3)CC2)cc1` (stereo not drawn), 0%.

Values taken from ChEMBL document CHEMBL1157539, “Thousands of chemical starting points for antimalarial lead identification” (Nature, 2010).
